The record followed here is the supplement of paper PMC9446081.

Among all 39,000 compounds or so, about 220 (0.56%) showed activity. Shown is part of a subset that was picked to be rich in actives.
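Further: Wild-type cells incubated without shaking, value is the mean of two biological replicates.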

This assay deals with Escherichia coli K-12 BW25113. As to the kind of experiment: relative growth (OD600 normalised to plate interquartile mean) (fraction); higher = less growth inhibition, active = 0.2 or less. The following applies: 50 µM; LB; incubation time: overnight (16-24 h).
`C[C@H](CO)N1C[C@H](C)[C@@H](CN(C)S(C)(=O)=O)OCc2cnnn2CCCC1=O`: the relative growth is 1.07 (inactive).

Regarding `Oc1c(Br)cc(Br)c2cccnc12`, the relative growth is 0.379 (inactive).

Take `C[C@H]1CCCCO[C@@H](CN(C)Cc2ccc(C(=O)Nc3ccccc3N)cc2)[C@@H](C)CN([C@@H](C)CO)C(=O)c2cc(N(C)C)ccc2O1`: the relative growth was 0.998 (inactive).

On to `COCCCNC(=O)[C@@H]1c2ccccc2C(=O)N(Cc2cc(C(F)(F)F)cc(C(F)(F)F)c2)[C@H]1c1ccc(CO)cc1`, for which the relative growth is 0.859 (inactive).

For the molecule `NC[C@@H]1O[C@H](O[C@H]2[C@@H](O)[C@H](O[C@@H]3[C@@H](O)[C@H](N)C[C@H](N)[C@H]3O[C@@H]3O[C@H](CO)[C@@H](O)C[C@H]3N)O[C@@H]2CO)[C@H](N)[C@@H](O)[C@@H]1O[C@H]1O[C@H](CO)[C@@H](O)[C@H](O)[C@@H]1O`, the relative growth was 1.01 (inactive).

On to `Cc1noc(C)c1S(=O)(=O)Nc1ccc2c(c1)C(=O)N([C@@H](C)CO)C[C@H](C)[C@@H](CN(C)Cc1ccccc1)O2`, for which the relative growth was 0.968 (inactive).

As for `Cc1oc(=O)oc1CN1CCN(c2cc3c(cc2F)c(=O)c(C(=O)O)c2n3C(C)S2)CC1` (stereo not given), the relative growth is 0.0438 (active).

Take `NCc1ccccc1CC(=O)NC1C(=O)N2C(C(=O)O)=C(CSc3nnnn3CC(=O)O)CSC12` (stereo not given): the relative growth is 0.0453 (active).

Regarding `C=C1c2cccc(O)c2C(=O)C2=C(O)C3(O)C(=O)C(C(N)=O)=C(O)C(N(C)C)C3C(O)C12.Cl` (stereo not given), the relative growth is 0.0546 (active).

`C[C@@H]1CN([C@H](C)CO)C(=O)c2cc(NS(=O)(=O)c3ccccc3)ccc2O[C@@H](C)CCCCO[C@H]1CN(C)Cc1ccc(C(F)(F)F)cc1`: the relative growth is 1.07 (inactive).

For `NNC(=O)c1c(O)c2c([nH]c1=O)CCCC2`, the relative growth is 0.95 (inactive).

On to `CN(C)c1ccc(O)c2c1C[C@H]1C[C@H]3[C@H](N(C)C)C(=O)C(C(N)=O)=C(O)[C@@]3(O)C(=O)[C@H]1C2=O`, for which the relative growth was 0.184 (active).

With `CC1=C(C(=O)O)N2C(=O)[C@@H](NC(=O)[C@H](N)c3ccccc3)[C@H]2SC1`, the relative growth is 1.03 (inactive).

For `CN(C)CCN1CCc2ncc(Cn3cncn3)n2CC1`, the relative growth is 0.99 (inactive).

Consider `C[C@H](NC(=O)C[C@H]1C=C[C@H](NC(=O)CN2CCOCC2)[C@@H](CO)O1)c1ccccc1`, for which the relative growth is 0.983 (inactive).

On to `Cc1ccc(S(=O)(=O)N(C)C[C@H]2OCCCC[C@H](C)Oc3ccc(NC(=O)Nc4ccccc4)cc3C(=O)N([C@H](C)CO)C[C@@H]2C)cc1`, for which the relative growth is 1.07 (inactive).

In the case of `O=C1NCCN1c1ncc([N+](=O)[O-])s1`, the relative growth was 0.0407 (active).

In the case of `C[C@@H]1CCCCO[C@H](CN(C)Cc2ccncc2)[C@H](C)CN([C@H](C)CO)C(=O)c2cc(NC(=O)Nc3ccccc3)ccc2O1`, the relative growth was 0.834 (inactive).

In the case of `O=C(Nc1cc(Cl)cc(Cl)c1O)c1c(O)c(Cl)cc(Cl)c1Cl`, the relative growth was 0.565 (inactive).

As for `Cc1ccc(S(=O)(=O)N(C)C[C@H]2Oc3c(NC(=O)c4ccncc4)cccc3C(=O)N([C@@H](C)CO)C[C@H]2C)cc1`, the relative growth was 1.01 (inactive).

`Cc1cc(=S)oc2ccccc12`: the relative growth is 0.943 (inactive).

Regarding `Cc1ccc(S(=O)(=O)N(C)C[C@@H]2Oc3c(NC(=O)Nc4cccc5ccccc45)cccc3C(=O)N([C@H](C)CO)C[C@@H]2C)cc1`, the relative growth is 1 (inactive).

Take `Nc1ncn([C@@H]2C[C@H](O)[C@@H](CO)O2)c(=O)n1`: the relative growth is 0.907 (inactive).

For `CC(C)NC(=N)NC(=N)Nc1ccc(Cl)cc1.Cl`, the relative growth is 0.965 (inactive).

With `CON=C(C(=O)NC1C(=O)N2C(C(=O)[O-])=C(CSc3nc(=O)c([O-])nn3C)CSC12)c1csc(N)n1.O.O.O.[Na+].[Na+]` (stereo not given), the relative growth was 0.0494 (active).

Turning to `O=c1[nH]cc(Nc2ccccc2)c(=O)[nH]1`, the relative growth is 1.01 (inactive).

For `COc1ccc(S(=O)(=O)N(C)C[C@@H]2Oc3ncc(C#Cc4ccc(F)cc4)cc3C(=O)N([C@H](C)CO)C[C@@H]2C)cc1`, the relative growth was 1.05 (inactive).

Take `N[C@@H]1[C@H]2CN(c3nc4c(cc3F)c(=O)c(C(=O)O)cn4-c3ccc(F)cc3F)C[C@@H]12`: the relative growth was 0.0389 (active).

For the molecule `O=c1c(O[C@@H]2O[C@H](CO)[C@@H](O)[C@H](O)[C@H]2O)c(-c2ccc(O)c(O)c2)oc2cc(O)cc(O)c12`, the relative growth was 1.04 (inactive).

Consider `CCCCCCCCCCCCCCCC[N+](C)(C)Cc1ccccc1.[Cl-]`, for which the relative growth is 0.0933 (active).

`O=C(C[C@@H]1CC[C@@H]2[C@H](COC[C@@H](O)CN2S(=O)(=O)c2cccc(Cl)c2)O1)N1CCOCC1`: the relative growth was 1.01 (inactive).

As for `C[C@@H]1CCCCO[C@@H](CN(C)CC2CCCCC2)[C@@H](C)CN([C@H](C)CO)C(=O)c2cc(N(C)C)ccc2O1`, the relative growth is 1 (inactive).

Consider `CNC[C@H]1Oc2ccc(NC(=O)CCN3CCOCC3)cc2CC(=O)N([C@@H](C)CO)C[C@@H]1C`, for which the relative growth was 0.977 (inactive).

`Cn1nc(-c2ccccn2)nc2c(=O)n(C)c(=O)nc1-2`: the relative growth was 0.933 (inactive).

As for `C[C@@H]1CN([C@@H](C)CO)C(=O)Cc2cc(NC(=O)Nc3ccc(C(F)(F)F)cc3)ccc2O[C@@H]1CN(C)Cc1ccc(C(=O)Nc2ccccc2N)cc1`, the relative growth is 1 (inactive).

For `[N-]=[N+]=Nc1ccccc1C[C@@]1(C(=O)NC[C@@H](O)CO)N=C(c2ccc(OCCCO)cc2)O[C@@H]1c1ccccc1`, the relative growth is 1 (inactive).

Regarding `NC(=O)N/N=C/c1ccc([N+](=O)[O-])o1`, the relative growth was 0.0425 (active).

For the molecule `CN(Cc1ccccc1)C(=O)[C@H](Cc1ccc2ccccc2c1)NC(=O)[C@@H]1CCCN1C(=O)Nc1ccccc1[N+](=O)[O-]`, the relative growth was 1.04 (inactive).

For the molecule `CON=C(C(=O)NC1C(=O)N2C(C(=O)OCOC(=O)C(C)(C)C)=C(C=Cc3scnc3C)CSC12)c1csc(N)n1` (stereo not given), the relative growth is 0.0492 (active).

`O=C1NCCN1c1cccnc1`: the relative growth was 1.01 (inactive).

For `O=C(O)[C@H]1O[C@@H](Oc2c(-c3ccc(O)cc3)oc3cc(O)cc(O)c3c2=O)[C@H](O)[C@@H](O)[C@@H]1O`, the relative growth is 1.01 (inactive).

For `C[C@H](CO)N1C[C@H](C)[C@@H](CN(C)Cc2ccccc2)OCCCC[C@H](C)Oc2ccc(NC(=O)CCC(F)(F)F)cc2C1=O`, the relative growth was 0.999 (inactive).

For `C[C@H](CO)N1C[C@H](C)[C@@H](CN(C)Cc2ccncc2)Oc2c(NS(=O)(=O)c3ccc(F)cc3)cccc2C1=O`, the relative growth is 1 (inactive).

For `Cc1ccc(S(=O)(=O)N[C@@H]2C=C[C@H](CC(=O)NCCN3CCCCC3)O[C@@H]2CO)cc1`, the relative growth was 1.01 (inactive).

For `C[C@H](CO)N1C[C@H](C)[C@@H](CN(C)C(=O)NC2CCCCC2)Oc2ccc(NC(=O)Nc3cccc4ccccc34)cc2C1=O`, the relative growth was 1.04 (inactive).

For the molecule `Cc1ccc(S(=O)(=O)N(C)C[C@H]2Oc3cc(C#Cc4ccncc4)ccc3S(=O)(=O)N([C@@H](C)CO)C[C@H]2C)cc1`, the relative growth was 1.04 (inactive).

Take `C[C@H]1CN([C@@H](C)CO)C(=O)Cc2cc(NC(=O)C3CCCCC3)ccc2O[C@@H]1CN(C)S(C)(=O)=O`: the relative growth was 0.992 (inactive).

In the case of `O=C(C[C@@H]1CC[C@H](NC(=O)c2cnccn2)[C@@H](CO)O1)NCc1ccccc1F`, the relative growth was 0.993 (inactive).

Turning to `CCCCCCO[C@@H](C)c1cccc(-c2csc(NC(=O)c3cc(Cl)c(/C=C(\C)C(=O)O)c(Cl)c3)n2)c1OC`, the relative growth was 0.777 (inactive).

`C[C@H](CO)N1C[C@H](C)[C@H](CN(C)S(=O)(=O)c2cn(C)cn2)OCCCC[C@H](C)Oc2ccc(NS(=O)(=O)c3cccs3)cc2C1=O`: the relative growth was 1.01 (inactive).

Consider `CN(C)[C@@H]1C(=O)[C@@H](C(N)=O)C(=O)[C@@]2(O)C(=O)[C@H]3C(=O)c4c(O)cccc4C[C@H]3C[C@@H]12`, for which the relative growth is 0.972 (inactive).

Consider `CC(C)NC(=O)Nc1ccc2c(c1)C(=O)N([C@H](C)CO)C[C@@H](C)[C@H](CN(C)S(=O)(=O)c1ccc(Cl)cc1)O2`, for which the relative growth was 1.03 (inactive).

Take `OC[C@@H](O)[C@@H](O)[C@@H](O)[C@@H](O)[C@@H](O)CO`: the relative growth was 1 (inactive).

`COc1ccc([Si](C)(C)[C@@H]2[C@@H](CC(=O)N3CCC[C@H]3CO)O[C@]3(C(=O)N(Cc4cccc(N5CCCCC5=O)c4)c4ccccc43)[C@H]2C)cc1`: the relative growth is 1.02 (inactive).

With `CC(C)NC(=O)Nc1ccc2c(c1)C(=O)N([C@H](C)CO)C[C@H](C)[C@H](CN(C)CC1CCCCC1)OCCCC[C@@H](C)O2`, the relative growth is 0.955 (inactive).

In the case of `CCC1OC(=O)C(C)C(OC2CC(C)(OC)C(O)C(C)O2)C(C)C(OC2OC(C)CC(N(C)C)C2O)C(C)(O)CC(C)C(=O)C(C)C(O)C1(C)O` (stereo not given), the relative growth is 0.408 (inactive).

As to `Cc1noc(C)c1NC(=O)Nc1ccc2c(c1)C(=O)N([C@@H](C)CO)C[C@H](C)[C@@H](CN(C)S(=O)(=O)c1ccccc1)O2`, the relative growth is 0.987 (inactive).

In the case of `CS(=O)(=O)N(CCC#N)Cc1ccco1`, the relative growth is 1 (inactive).

With `C[C@H](CO)N1C[C@H](C)[C@H](CN(C)C(=O)Nc2ccc(N3CCN(C)CC3)cc2)OCc2cnnn2CCCC1=O`, the relative growth is 0.983 (inactive).

In the case of `C[C@H](O)C#Cc1ccc2c(c1)O[C@H](CN(C)C(=O)Cc1ccccn1)[C@H](C)CN([C@@H](C)CO)S2(=O)=O`, the relative growth was 1.01 (inactive).

For the molecule `CC1(C)S[C@H]2[C@@H](NC(=O)[C@@H](NC(=O)N3CCN(S(C)(=O)=O)C3=O)c3ccccc3)C(=O)N2[C@@H]1C(=O)O`, the relative growth is 0.237 (inactive).

As for `CC(=O)OCC1=C(C(=O)[O-])N2C(=O)C(NC(=O)CSc3ccncc3)C2SC1.[Na+]` (stereo not given), the relative growth is 0.797 (inactive).

`Cc1cc(C)c(NC(=O)[C@@H](N)Cc2ccccc2)c(Cl)c1`: the relative growth was 1.02 (inactive).

Consider `C[C@H]1CN([C@@H](C)CO)C(=O)Cc2cc(NC(=O)Nc3ccc(C(F)(F)F)cc3)ccc2O[C@@H]1CN(C)C(=O)Nc1ccc(F)cc1`, for which the relative growth is 1.01 (inactive).

With `Cc1nn(C)cc1NC(=O)C[C@@H]1CC[C@@H]2[C@H](COc3ccc(NC(=O)C4CCOCC4)cc3C(=O)N2C)O1`, the relative growth is 0.986 (inactive).

For `COc1ccc(NC(=O)N(C)C[C@H]2Oc3c(NS(=O)(=O)c4cn(C)cn4)cccc3C(=O)N([C@@H](C)CO)C[C@@H]2C)cc1`, the relative growth is 0.995 (inactive).

For the molecule `CC1CCc2cc(F)cc3c(=O)c(C(=O)O)cn1c23` (stereo not given), the relative growth was 0.0455 (active).

Consider `NC[C@H]1CC[C@H](C(=O)N2CCC(c3ccncc3)CC2)CC1`, for which the relative growth was 1.03 (inactive).

On to `COc1ccccc1C#Cc1cnc2c(c1)C(=O)N([C@@H](C)CO)C[C@@H](C)[C@@H](CN(C)C(=O)c1ccc3c(c1)OCO3)O2`, for which the relative growth was 1.03 (inactive).

As for `C[C@@H]1CCCCO[C@H](CN(C)C(=O)NC2CCCCC2)[C@@H](C)CN([C@H](C)CO)C(=O)c2cc(NS(=O)(=O)c3ccccc3)ccc2O1`, the relative growth was 0.983 (inactive).

Take `CO[C@H]1/C=C\O[C@@]2(C)Oc3c(C)c(O)c4c(O)c(c(/C=N/N=C/N5CCCCC5)c(O)c4c3C2=O)NC(=O)/C(C)=C\C=C/[C@H](C)[C@H](O)[C@@H](C)[C@@H](O)[C@@H](C)[C@H](OC(C)=O)[C@@H]1C`: the relative growth is 0.65 (inactive).

Consider `CC(C)NC(=O)Nc1ccc2c(c1)C(=O)N([C@@H](C)CO)C[C@H](C)[C@H](CN(C)CC1CCCCC1)OCCCC[C@H](C)O2`, for which the relative growth was 1.01 (inactive).

In the case of `COc1ccc(S(=O)(=O)N(C)C[C@H]2Oc3c(NS(=O)(=O)c4c(C)noc4C)cccc3C(=O)N([C@H](C)CO)C[C@H]2C)cc1`, the relative growth is 0.997 (inactive).

On to `C[C@H](CO)N1C[C@H](C)[C@@H](CN(C)Cc2ccc3c(c2)OCO3)Oc2ccc(NC(=O)CCCN(C)C)cc2CC1=O`, for which the relative growth is 0.975 (inactive).

For the molecule `COC(=O)N/N=C/c1ccc([N+](=O)[O-])o1`, the relative growth was 0.0393 (active).

Turning to `Cc1noc(C)c1NC(=O)N(C)C[C@H]1OCCCC[C@@H](C)Oc2ccc(NC(=O)C3CCCCC3)cc2C(=O)N([C@@H](C)CO)C[C@H]1C`, the relative growth is 0.976 (inactive).

As for `C=CC(=O)NCCc1ccncc1`, the relative growth was 1.05 (inactive).

Turning to `C[C@@H]1CCCCO[C@H](CN(C)C)[C@H](C)CN([C@@H](C)CO)C(=O)c2cc(NS(=O)(=O)c3cn(C)cn3)ccc2O1`, the relative growth was 0.994 (inactive).

On to `CN(C)c1cc(NC(=O)CNC(C)(C)C)c(O)c2c1C[C@H]1C[C@H]3[C@H](N(C)C)C(=O)C(C(N)=O)=C(O)[C@@]3(O)C(=O)[C@H]1C2=O`, for which the relative growth is 1 (inactive).

With `O=C(c1ccccc1F)N1CCNCC1`, the relative growth is 0.999 (inactive).
